Source: PubChem
Hits are enriched below; roughly 18% of the tested compounds scored in any of these assays.
PLK1 PBD inh: blocks phosphopeptide binding to human PLK1 polo-box domain; AID 720504; actives 2.8% (n = 360,000); Plk1 PBD binding of FITC phosphopeptide, fluorescence polarization; Potency, µM, without a hit: max response, negative = inhibition, most hits filed as inhibitors; also: series mostly up to about 57 µM; nearly all actives have a fitted effect of over 65% in size
VDR inh: blocks the human vitamin D receptor; P11473; VDR-SRC2-3 peptide fluorescence polarization, 2 h; Potency, µM, inactives show max response, negative = inhibition, hits mostly inhibitors; actives 0.93% (n = 400,000)
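FP read-out; VDR + SRC2-3 coactivator peptide; 23 nl compound by pintool; 2 h RT incubation; reagents held at 4 deg C, protected from light.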
TDP1 block: TDP1 (human) enzyme inhibition; actives 0.28% (n = 350,000); Potency, µM (top dose mostly 130 µM), without a hit: at the highest dose activity change, negative = inhibition, usual class: inhibitors; recombinant TDP1, AlphaScreen DNA substrate cleavage; AID 485290; also: nearly all actives have a fitted effect of over 40% in size
Target sequence (Q9NUW8 whole entry, looked up): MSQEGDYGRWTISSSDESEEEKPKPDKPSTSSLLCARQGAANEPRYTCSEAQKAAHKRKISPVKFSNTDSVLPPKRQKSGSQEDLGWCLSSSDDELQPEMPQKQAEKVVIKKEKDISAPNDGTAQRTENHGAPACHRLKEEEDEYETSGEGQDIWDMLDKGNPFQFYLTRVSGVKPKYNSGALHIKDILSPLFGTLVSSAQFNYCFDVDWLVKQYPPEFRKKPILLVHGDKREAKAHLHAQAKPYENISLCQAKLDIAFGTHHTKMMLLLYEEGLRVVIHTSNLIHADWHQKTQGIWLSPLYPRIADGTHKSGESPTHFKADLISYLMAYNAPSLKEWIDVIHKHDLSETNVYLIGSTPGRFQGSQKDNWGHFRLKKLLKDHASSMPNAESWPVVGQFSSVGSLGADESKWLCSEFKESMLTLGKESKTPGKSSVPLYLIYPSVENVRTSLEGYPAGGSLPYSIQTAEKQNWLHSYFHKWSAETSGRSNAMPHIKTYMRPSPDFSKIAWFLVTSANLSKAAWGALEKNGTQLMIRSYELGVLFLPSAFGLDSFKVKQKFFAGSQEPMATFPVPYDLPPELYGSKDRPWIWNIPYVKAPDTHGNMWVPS
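Recombinant E. coli-expressed Tdp1 (1 nM) preincubated with compound 15 min at RT, then 5'-biotin/3'-phosphotyrosine-FITC DNA substrate (15 nM) added for 5 min. AlphaScreen beads (10 ug/ml) added, 10 min RT; tyrosine-FITC cleavage read as signal loss.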
DT40 TDP1 CPT: growth inhibition of DT40 Tdp1-/-;hTDP1 cells with camptothecin (screen for TDP1 inhibitors). actives 12% (n = 420,000). Potency, µM (series often up to 46.2 µM), without a hit: at the highest dose activity change, negative = growth inhibition, hits mostly inhibitors. AID 686979. chicken DT40 Tdp1-/-;hTDP1 cells + 20 nM CPT, ATP luminescence, 48 h; also: nearly all actives have a fitted effect of over 55% in size
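Cell growth measured by CellTiter-Glo luminescence after a minimum 48 h, 37 C compound exposure with 20 nM CPT in Tdp1-knockout DT40 cells stably expressing hTDP1, seeded 400/well; qHTS titration format.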
DT40 TDP1 no CPT: qHTS for Inhibitors of human tyrosyl-DNA phosphodiesterase 1 (TDP1): qHTS in cells in absence of CPT; AID 686978, 2013; Potency, µM (doses to about 46.2 µM), inactives show at the top dose activity change, negative = growth inhibition, hits mostly inhibitors; DT40 Tdp1-/- hTDP1 cells, no CPT, ATP luminescence, 48 h; actives 15% (n = 420,000); also: nearly all actives have a fitted effect of over 55% in size
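Growth kinetics read by CellTiter-Glo luminescence after ≥48 hr at 37 °C. Cells: DT40 Tdp1-/- stably carrying human TDP1, 400 per well, compound exposure in the absence of CPT (DMSO vehicle).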
GCN5L2 inh: blocks human GCN5L2 histone acetyltransferase; Q92830; Potency, µM (series often up to 58.9 µM), inactives show at the top dose activity change, negative = inhibition, actives largely listed as inhibitors; GCN5L2 HAT assay, ThioGlo1 CoA-SH fluorescence; actives 0.21% (n = 390,000); AID 504327
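Compounds, pin-transferred from DMSO stocks, meet 20nM GCN5L2 for 15 min before the reaction begins with H3(1-25) peptide (75uM) and acetyl-CoA (70uM). Thiol-reactive ThioGlo1 reports CoA release over 20 min at room temperature.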
Numbers without * were called inactive; ? = inconclusive; · = not tested or not shown; [ ] = another dose, or the depositor's remark. Calls follow the shape of the dose curve; as a rule, active = well fitted curve in the direction sought with a large enough effect; inconclusive = small, poorly fitted or top-dose-only effect, or another doubt; inactive = no such curve, though single readings can be large; an effect the other way counts as inactive or inconclusive. % is scaled to controls: 0 for no effect and ±100 for the full control effect; potency is read from the fitted curve at half-maximal effect.

SMILES | PLK1 PBD inh | VDR inh | TDP1 block | DT40 TDP1 CPT | DT40 TDP1 no CPT | GCN5L2 inh
CNCc1ccccc1Sc1cccc2ccccc12 | -8% | -1% | 3% | 23µM* | 23µM* | 0%
CCOC(=O)c1cc(-c2ccc(F)cc2)n(CCC(=O)NCc2ccccc2OC)c1C | · | 7% | 7% | ? | ? | -6%
O=C(c1ccc(Cl)c(S(=O)(=O)N2CCCC2)c1)N1CCN(c2ccccc2)CC1 | 13µM* | 32µM* | 5% | 18µM* | ? | -8%
N=c1n(CCCOc2ccccc2Cl)c2ccccc2n1CC(N)=O | 1% | -4% | · | 18µM* | 21µM* | 3%
O=C1[C@H](Cc2ccccc2)NC/C=C\C[C@@H](c2ccco2)N1Cc1ccccc1 | · | · | · | ? | 14µM* | ·
COc1ccc(S(=O)(=O)N(CC(=O)Nc2ccc3c(c2)OCO3)c2ccc(C)cc2)cc1 | · | 2% | · | ? | ? | -12%
COCCn1c(=NC(=O)CSCC(=O)Nc2cc(C)on2)sc2cc(C(=O)OC)ccc21 | 27µM* | -19% | -5% | ? | -17% | -1%
Cc1ccc(C(=O)OC(C)C(=O)N(C)C2CCCCC2)cc1S(=O)(=O)N1CCCCC1 (stereo not given) | -11% | -29% | 0% | ? | 23µM* | 0%
COc1ccc(-c2cc(C(=O)N3CCCCCC3)c3ccccc3n2)cc1OC | -4% | · | · | ? | ? | ·
COc1ccc(C(=O)Nc2ccc3oc(-c4cccnc4)nc3c2)cc1OC | 3% | 4% | -2% | 7.3µM* | ? | -2%
O=C1CN(C(=O)CSc2nnnn2C2CC2)c2ccccc2N1 | -2% | ? | 1% | -1% | 2% | -6%
O=C(CN1CCOCC1)N/N=C/c1ccc(-c2ccc(C(=O)O)cc2)o1 | -6% | -2% | 32µM* | 13% | -16% | -22%
COCCn1c(=O)c(-c2ccc(F)cc2)nc2cnc(OCc3ccccc3)nc21 | · | -2% | · | 1% | -8% | -20%
COc1ccc(C)cc1Nc1n[n+](C)c(-c2c3ccccc3cc3ccccc23)s1 | -7% | -4% | · | -20% | -7% | -3%
COc1cc(-c2nc3cnccn3c2Nc2ccc(C(C)C)cc2)ccc1O | -2% | -6% | 6% | 9.2µM* | 8.2µM* | -12%
COc1ccc(CNc2nc3ccc(C)cc3s2)c(OC)c1OC | 5% | 0% | · | ? | ? | -11%
CCN1C(=O)[C@H]2[C@@H](c3ccc(C(F)(F)F)cc3)N[C@]3(CCCN(Cc4ccc(C)cc4)C3=O)[C@H]2C1=O | 7% | · | · | 13µM* | 16µM* | ·
O=C(Nc1ccc(N2CCN(C(=O)c3ccccc3)CC2)cc1)c1ccc2c(c1)OCCO2 | 4% | -24% | 0% | 21µM* | ? | -3%
O=C(Nc1ccc(N2CCN(C(=O)c3ccccc3)CC2)cc1)c1ccc(Br)o1 | 1% | 7% | 4% | 16µM* | ? | -11%
COc1ccc(Cn2c(SCc3ccc(C(=O)NCc4cccs4)cc3)nc3cccnc32)cc1 | · | 2% | 2% | ? | -79% | -9%
CCSc1ccccc1C(=O)NC1CCCCC1 | -19% | -8% | 5% | -5% | -27% | -4%
Cc1cc(S(=O)(=O)Nc2cc3c(cc2N2CCOCC2)n(C)c(=O)c(=O)n3C)ccc1F | · | 16% | 6% | -15% | -26% | 1%
COc1cccc(NC(=S)N2CCN(c3ccccn3)CC2)c1 | 27µM* | ? | 1% | ? | ? | 3%
CC1OC(OC2C(CO)OC(OC3C(CO)OC(O)C(O)C3O)C(O)C2O)C(O)C(O)C1NC1C=C(CO)C(O)C(O)C1O (stereo not given) | · | -5% | 7% | -10% | -2% | 8%
CCC1(C2CCN(C(=O)c3cc4ccccc4o3)CC2)NC(=O)N(CCc2scnc2C)C1=O (stereo not given) | · | · | · | 13%[9.04 µM] | ? | ·
CCCn1c(=O)[nH]c(=O)c2c1nc(-c1ccc(OC(F)(F)C(F)C(F)(F)F)cc1)n2CCOC (stereo not given) | -8% | 0% | 3% | ? | 16µM* | -24%
